Shown are actives, neighbours in structure and some others; about 2.5% of the full set was active somewhere.
WRN inhibitor – WRN helicase (human) inhibition; WRN helicase unwinding, fluorescent forked duplex, kinetic; Q14191; Potency, µM (top dose mostly 114 µM), without a hit: at the highest dose activity change, negative = inhibition, actives largely listed as inhibitors; actives 0.46% (n = 360,000); AID 651768; further: on the % scale 0 is the no-effect control and ±100 the full control effect; nearly all actives have a fitted effect of over 55% in size
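WRN at 20 nM final preincubated with compound 15 min at room temperature; reaction started with 100 nM fluorophore/quencher forked duplex oligonucleotide and 2 mM ATP final. Unwinding followed kinetically by red fluorescence (ex 525, em 598 nm).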
POLI inh – DNA polymerase iota (human) inhibition. Q9UNA4. Pol iota fluorescent replication assay, 10 min. actives 1% (n = 390,000). Potency, µM (doses to about 115 µM), without a hit: at the top dose activity, negative = inhibition, usual class: inhibitors
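Pol iota at 10 nM preincubated 15 min with compounds at room temperature; reaction started with fluorescent substrate, 50 nM final. Fluorescence read kinetically at 0 and 10 min; buffer-only wells as negative control.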
Pol beta inh – DNA polymerase beta (human) inhibition; P06746; Pol beta primer extension/strand displacement, fluorescence kinetic; Potency, µM (top dose mostly 114 µM), inactives show at the highest dose activity change, negative = inhibition, hits mostly inhibitors; actives 1.3% (n = 340,000); AID 485314; further: on the % scale 0 is the no-effect control and ±100 the full control effect
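Pol beta (10 nM) and compounds were preincubated 15 min at room temperature, then 50 nM substrate (final) started primer extension/strand displacement. Reads were taken at 0 and 10 min; concentration-response data were fitted to a four-parameter Hill equation.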
L3MBTL1 block – inhibitors of human L3MBTL1; Q9Y468; AlphaScreen L3MBTL1–H3K9me1 peptide binding; Potency, µM (top dose mostly 57.1 µM), without a hit: at the highest dose activity, negative = inhibition, most hits filed as inhibitors; actives 0.66% (n = 230,000); AID 485360; further: on the % scale 0 is the no-effect control and ±100 the full control effect; nearly all actives have a fitted effect of over 60% in size
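First, the protein-peptide complex forms for 30 min at room temperature (L3MBTL1 50 nM, biotinylated H3K9me1 peptide 75 nM). Next, compounds are pin-transferred and incubated 30 min. Finally, AlphaScreen beads are added and read after 30 min.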
Pol eta inh – DNA polymerase eta (human) inhibition; Q9Y253; recombinant Pol eta, fluorescent DNA replication assay; Potency, µM (top dose mostly 114 µM), for inactives: at the top dose activity change, negative = inhibition, most hits filed as inhibitors; actives 1.2% (n = 390,000); further: on the % scale 0 is the no-effect control and ±100 the full control effect
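Pol eta at 10 nM preincubated with compounds 15 min at room temperature; reaction started with fluorescent substrate (50 nM final) and read kinetically at 0 and 10 min.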
POLK inh – blocks human DNA polymerase kappa activity | Potency, µM (top dose mostly 107 µM), for the others: at the highest dose activity, negative = inhibition, hits mostly inhibitors | purified Pol kappa, fluorescent DNA synthesis assay, 10 min | actives 0.53% (n = 400,000) | AID 588579; further: on the % scale 0 is the no-effect control and ±100 the full control effect
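Enzyme at 10 nM met test compounds for 15 min at room temperature. Substrate addition (50 nM final) began the reaction, which was monitored by fluorescence at 0 and 10 min.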
TbPGK inh – blocks T. brucei phosphoglycerate kinase; shares compounds with POLK inh; TbPGK coupled GAPDH assay, Kinase-Glo luminescence; Potency, µM (doses to about 57.5 µM), inactives show top-dose activity change, negative = inhibition, actives largely listed as inhibitors; actives 79% (n = 500); further: on the % scale 0 is the no-effect control and ±100 the full control effect; nearly all actives have a fitted effect of over 65% in size
POLI cherry-pick – Confirm cherry-picked inhibitors of human polymerase iota | shares compounds with POLK inh | Pol iota primer extension, TAMRA/BHQ fluorescence | Potency, µM, hits mostly inhibitors | actives 77% (n = 1,500)
The depositor's hits bear a star; ? = inconclusive; . = no result shown; [ ] = dose if it differs, or a comment. The call rests on the fitted dose curve; in most records, active means well fitted curve in the direction sought with a large enough effect; inconclusive means small, poorly fitted or top-dose-only effect, or another doubt; inactive means no such curve, though single readings can be large; an effect the other way counts as inactive or inconclusive. Potency means the concentration at half of the fitted maximal effect.

SMILES	WRN inhibitor	POLI inh	Pol beta inh	L3MBTL1 block	Pol eta inh	POLK inh	others
COc1cccc(/C=C2/C(=O)NN(c3ccc(C)c(C)c3)C2=O)c1	-2%	?	?	-4%	-12%	-1%
CCC(=O)N1c2ccccc2CC1C(=O)NCCCN1CCN(c2ccc(OC)cc2)CC1 (stereo not given)	.	31%	-16%	.	-10%	-1%[60.1 µM]	TbPGK inh=-1%
Cc1cc(=O)oc2cc(OCC(=O)N/N=C/c3ccccc3O)ccc12	-1%	29%	3.2µM*	.	18µM*	-8%	POLI cherry-pick=?
O=C(C[C@H]1C/C=C\CC[C@@H](Cc2ccc(F)cc2)C(=O)OC[C@H]2CCCN2C1=O)NCCO	0%	5%	.	2%	-6%	-6%
CC(=O)c1cccc(-n2c(CCC(=O)O)ccc2-c2ccccc2)c1	4%	?	?	.	-18%	-5%
COc1ccc(N/C=C2\CCc3ccccc3C2=O)cc1	-12%	9%	20%	12%	-15%	-7%	TbPGK inh=16µM*
CCn1nc(C)c(CCC(=O)O)c1C	-1%	58%	-27%	5%	-18%	4%
Nc1c(/C=C2/C=CC(=O)C(O)=C2)c(=O)nc2sc(CC(=O)N3CCCCC3)nn12	-3%	?	?	.	-10%	?	TbPGK inh=1.6µM*
Cc1ccc(C(=O)Oc2coc(CSc3nnc(NC(=O)C4CC4)s3)cc2=O)cc1	-20%	?	1%	-6%	?	-14%
Cc1ccc(NC(=O)c2ccccc2O)cc1	3%	-6%	6%	17%	-15%	4%
O=C1CCC(C(=O)N2CCOCC2)CN1Cc1cccc(C(F)(F)F)c1 (stereo not given)	-8%	67%	6%	.	?	-4%
Cc1nc2ccc(NC(=O)N3CCOCC3)cc2nc1C	1%	31%	0%	-1%	-9%	-4%
Cc1nc(-c2ccc(C(=O)N3CCCC3)cc2)cs1	-30%	82%	-9%	.	1%	1%	TbPGK inh=18µM*
N#CNc1nc(O)cc(=O)[nH]1	-35%	?	-26%	?	?	79µM*	TbPGK inh=?
CCN(CC)c1ccc2nc3ccccc3[n+](CC)c2c1	?	?	?	20µM*	?	-35%	TbPGK inh=33µM*
O=C(c1cc(-c2ccco2)nc2ccccc12)N1CCN(c2ccc(F)cc2)CC1	-29%	-15%	-14%	-18%	-19%	-11%
CCOc1ccc(NCC2CCOC(C)(C)C2)cc1 (stereo not given)	-23%	12%	-2%	-8%	-8%	-7%
Cc1cccc(C)c1NC(=O)C1NC(=O)CC1c1ccccc1 (stereo not given)	-4%	11%	-1%	.	-10%	-13%
O=C(Nc1ccccc1)Nc1ccc(C(=O)N2CCCC2)cc1	-12%	-27%	24%	7%[11.4 µM]	-2%	-16%	TbPGK inh=16µM*
O=C(CCNS(=O)(=O)c1ccc(Br)cc1)NCCc1ccccc1	0%	12%	60%	.	-7%	1%
CCCc1cc(=O)oc2cc(OCC(=O)Nc3ccc(S(N)(=O)=O)cc3)ccc12	?	5µM*	89µM*	.	10µM*	40µM*	POLI cherry-pick=38*
CC(C)(C)c1nc2ccccc2c2nnc(SCC(=O)Nc3nccs3)n12	-4%	22%	14%	2%	-2%	-5%
Cc1cccc(C(=O)Oc2ccc(/C=N/NC(=O)c3ccncc3)cc2)c1	3%	153%	2%	.	-3%	0%
